Experiment [1] has as its target Estrogen receptor (Homo sapiens) (UniProt P03372). In words: qHTS assay for small molecule antagonists of estrogen receptor alpha signaling (AID 588513; active = well fitted curve in the direction sought with a large enough effect in the signal ratio, with a control signal flat, not every such curve was filed as active; the % refers to the signal ratio; note: potency is the fitted concentration of half-maximal effect). The method in brief: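 ER-alpha-UAS-bla GripTite HEK 293 cells in 2% charcoal/dextran-treated FBS medium; compounds titrated (1:2, duplicate), then stimulated with 0.5 nM 17-beta-estradiol for 18 h at 37C. CCF4 beta-lactamase fluorescence; Hill-fit IC50 and efficacy.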

Experiment [2] can be described thus: qHTS assay for environmental chemicals that activate the Aryl hydrocarbon Receptor (AhR) signaling pathway (AID 651777). For activation: % of control where 0% means no effect. Note: nearly all actives have a fitted effect of over 15% in size. Note: potency is the fitted concentration of half-maximal effect. The settings on record: 1A2-DRE human hepatoma cells, luciferase, 24 h; activation: stronger effect = higher value. The method, boiled down:
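Stable CYP1A2 promoter/DRE-luciferase human hepatoma line treated 24 hr; One-Glo luminescence, 30 min RT.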

The target in experiment [3] is Peroxisome proliferator-activated receptor alpha (Homo sapiens) (UniProt Q07869). In words: qHTS assay for small molecule agonists of the peroxisome proliferator-activated receptor alpha (PPARalpha) signaling pathway (AID 651778). Note: % of control where 0% means no effect. Particulars: PathHunter PPARalpha complementation, chemiluminescence, 6 h; max response: stronger effect = higher value. The method, boiled down:
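Chemiluminescence from complemented enzyme reported PPARalpha activation in cells after 6 hr of compound treatment at 37 C. The detection reagent was incubated for 60 min at room temperature, and compounds were scored as agonists.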

Experiment [4] is described as follows: qHTS assay for small molecule agonists of the antioxidant response element (ARE) signaling pathway measured by Nrf2-dependant transcriptional activity - cell viability counter screen (AID 720653; active = well fitted curve in the direction sought with a large enough effect in the repeat runs; an effect the other way counts as inactive or inconclusive; note: potency is the fitted concentration of half-maximal effect; for max response: % is set by controls: 0 for no effect and ±100 for the full control effect). Particulars: ARE-bla HepG2 viability, CellTiter-Glo ATP luminescence, 16 h; max response: stronger effect = lower value. The method, boiled down: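 Cytotoxicity counter screen: intracellular ATP quantified by CellTiter-Glo luminescence in the same ARE-bla HepG2 plates, after 16 h compound exposure and a 2 h beta-lactamase substrate step.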

Experiment [5] can be described thus: qHTS assay for cell viability of HEK293 cells (AID 743288). Note: nearly all actives have a fitted effect of over 50% in size. Note: potency is the fitted concentration of half-maximal effect. The settings on record: ATP luminescence (CellTiter-Glo), 18 h; max response: stronger effect = lower value. The method in brief:
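Parental HEK293 cells, 2,000 per well, preincubated at least 5 h at 37 C, then exposed to compounds in DMSO for 18 h at 37 C. Viability by CellTiter-Glo ATP luminescence after 30 min at room temperature.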

Experiment [6] can be described thus: qHTS assay for cell viability of the p53RE-bla HCT-116 cell line (AID 743292). Note: nearly all actives have a fitted effect of over 55% in size. Note: potency is the fitted concentration of half-maximal effect. The method, boiled down:
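Readout: CellTiter-Glo luminescence after 30 min RT. Treatment: compounds in DMSO, 16 h, 37 C. Cells: CellSensor p53RE-bla HCT-116, 4,000/well, preincubated 5 h.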

Experiment [7] has as its target Peroxisome proliferator-activated receptor gamma (Homo sapiens) (UniProt P37231). In words: qHTS assay for small molecule agonists of peroxisome proliferator-activated receptor gamma signaling (AID 588536; active = well fitted curve in the direction sought with a large enough effect in the signal ratio, with a control signal flat, not every such curve was filed as active; the % refers to the signal ratio;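 note: 0% = DMSO basal wells and 100% = rosiglitazone at 2 µM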). The method in brief: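 HEK293 UAS-bla reporter line, 1% charcoal/dextran FBS; titration, 16 h, 37 C; CCF4 loading 2 h RT; fluorescence 460/530 nm. Normalized to rosiglitazone 2 uM = 100%, DMSO = 0%.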

Experiment [8] is described as follows: qHTS assay for small molecule agonists of retinoid X receptor alpha signaling (AID 588544; calls by dose curve; note: potency is the fitted concentration of half-maximal effect;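 for activation: 0% = DMSO basal wells and 100% = reference agonist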). The settings on record: HEK293T RXRa-UAS-bla, beta-lactamase reporter, 18 h; 530 nm emission.
Experiment [9] deals with Retinoic acid receptor RXR-alpha (Homo sapiens) (UniProt P19793). The description is as above.
For experiment [10], the target named is Thyroid hormone receptor beta (Homo sapiens) (UniProt P10828). Briefly: qHTS assay for small molecule agonists of thyroid hormone receptor beta signaling (AID 588545; calls by dose curve). The method, boiled down: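 In this cell-based screen, titrated compounds act on HEK 293 cells held in medium with 2% charcoal/dextran FBS, NEAA and pyruvate for 18 hrs at 37 C. Responses are expressed relative to T3 (10 nM) as 100% and basal DMSO as 0%.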

Experiment [11] can be described thus: qHTS assay for small molecule antagonists of retinoid X receptor alpha signaling (AID 588546; active = well fitted inhibition curve with a large enough effect in the signal ratio, with a control signal flat, not every such curve was filed as active; the % refers to the signal ratio;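 note: cells stimulated with 9-cis-retinoic acid as agonist; % is set by controls: 0 for no effect and ±100 for the full control effect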). The settings on record: HEK293T RXRa-UAS-bla, beta-lactamase ratio, antagonist mode; measured here: W530 green channel, cytotoxicity proxy. The method, boiled down: (§1)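 Beta-lactamase reporter inhibition, read as CCF4 fluorescence ratio (ex 405, em 460/530 nm) after 2 h at RT. HEK293T UAS-bla cells, 2500/well, were stimulated with 9-cis-RA at 500 or 100 nM final alongside test compound for 18 h at 37 C.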

The target in experiment [12] is Retinoic acid receptor RXR-alpha (Homo sapiens) (UniProt P19793). The experiment is described as above. The settings on record: HEK293T RXRa-UAS-bla, beta-lactamase ratio, antagonist mode. The method, boiled down:
as §1

The target of experiment [13] is Thyroid hormone receptor beta (Homo sapiens) (UniProt P10828). Briefly: qHTS assay for small molecule antagonists of thyroid hormone receptor beta signaling (AID 588547; active = well fitted inhibition curve with a large enough effect in the signal ratio, with a control signal flat, not every such curve was filed as active; the % refers to the signal ratio;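 note: cells stimulated with 0.4 nM T3 agonist during compound exposure; series mostly up to about 77 µM; % is set by controls: 0 for no effect and ±100 for the full control effect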). The settings on record: TR-UAS-bla HEK293, beta-lactamase ratio, antagonist mode, 18 h. The method in brief:
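Inhibition of T3-driven (0.4nM final) beta-lactamase reporter activity was measured over 0.59 nM to 92 uM compound after 18 h at 37 C. The cells were GripTite HEK293 TR-UAS-bla in charcoal/dextran-stripped serum, with CCF4 ratio read-out and IC50 from Hill fits.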

Experiment [14] can be described thus: qHTS assay for small molecule activators of the p53 signaling pathway (AID 651743; active = well fitted activation curve with a large enough effect in the signal ratio, not every such curve was filed as active; the % refers to the signal ratio; note: series mostly up to about 92 µM; % of control where 0% means no effect). Particulars: HCT-116 p53RE-bla, beta-lactamase FRET ratio, 16 h; activation: stronger effect = higher value. The method, boiled down: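 Screen for p53 pathway agonists uses stably transfected p53RE-bla HCT-116 cells, 4,000 per well, treated 16 h at 37 C with compounds in DMSO.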
Experiment [15] is described as follows: qHTS assay for small molecule agonists of the antioxidant response element (ARE) signaling pathway measured by Nrf2-dependant transcriptional activity (AID 720636; active = well fitted curve in the direction sought with a large enough effect in the repeat runs; an effect the other way counts as inactive or inconclusive;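 note: HepG2 cells with an ARE-driven luciferase reporter; % of control where 0% means no effect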). The method in brief: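 Reporter gene assay, HepG2 ARE-luc: 16 hr compound, 37 C, 5% CO2; read-out luciferase luminescence.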
Experiment [16] has as its target Estrogen receptor (Homo sapiens) (UniProt P03372). In words: qHTS assay for small molecule agonists of estrogen receptor alpha signaling (AID 588514; calls by dose curve;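 note: 0% = vehicle only and 100% = reference agonist; nearly all actives have a fitted effect of over 70% in size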). The method, boiled down: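 Reporter-gene assay. […] controls beta-lactamase in HEK 293 GripTite cells; after 18 hrs with compound, CCF4 substrate is added for 2 hrs and fluorescence is read.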
The target in experiment [17] is Peroxisome proliferator-activated receptor delta (Homo sapiens) (UniProt Q03181). In words: qHTS assay for small molecule agonists of peroxisome proliferator-activated receptor delta signaling (AID 588534; calls by dose curve;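 note: 0% = DMSO basal wells and 100% = positive control agonist at 10 µM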). The method, boiled down: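 Reporter cells were plated and held 5 hrs at 37 C before compounds were added. After 18 hrs at 37 C, CCF4 dye was loaded for 2 hrs at RT and fluorescence measured.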

Experiment [18] concerns the target Peroxisome proliferator-activated receptor gamma (Homo sapiens) (UniProt P37231). In words: qHTS assay for small molecule antagonists of peroxisome proliferator-activated receptor gamma signaling (AID 588537; active = well fitted inhibition curve with a large enough effect in the signal ratio, with a control signal flat, not every such curve was filed as active; the % refers to the signal ratio;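 note: reporter cells co-stimulated with 50 nM rosiglitazone agonist during compound treatment; % of control where 0% means no effect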). The method in brief: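 Inhibitors of agonist-stimulated UAS-bla reporter activity were sought in HEK293 cells; rosiglitazone (50 nM) defined full signal and DMSO baseline. Curves fitted to Hill model gave IC50 and efficacy.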

Experiment [19] deals with Vitamin D3 receptor (Homo sapiens) (UniProt P11473). Briefly: qHTS assay for small molecule antagonists of vitamin D receptor signaling (AID 588541; calls by dose curve;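 note: receptor activated by calcitriol during compound treatment; series mostly up to about 77 µM; % is set by controls: 0 for no effect and ±100 for the full control effect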). The method in brief: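 Antagonist-mode beta-lactamase reporter assay: HEK293T VDR-UAS-bla cells were exposed to titrated compound alongside 1-alpha,25-dihydroxyvitamin D3 at 3 nM final for 16 h. Values were normalized to the 50 nM agonist control and DMSO basal, with IC50 and efficacy from Hill equation fits.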

Experiment [20] addresses Nuclear receptor subfamily 1 group I member 2 (Rattus norvegicus) (UniProt Q9R1A7). Briefly: qHTS assay for small molecule activators of the rat pregnane X receptor (rPXR) signaling pathway (AID 651751; call rule not given here; note: 0% is about no effect). The settings on record: rPXR reporter cells, luciferase (One-Glo), 24 h.

Several values for one entry are separate records, joined by “and”; a condition that tells them apart may be missing. Equal entries are not always repeated. Results filed as inconclusive are left out. Activity calls are given as the source filed them. Unless noted, calls come from the whole dose curve; as a rule, active = well fitted curve in the direction sought with a large enough effect; inconclusive = small, poorly fitted or top-dose-only effect, or another doubt; inactive = no such curve, though single readings can be large; an effect the other way counts as inactive or inconclusive.

Chain of Peroxisome proliferator-activated receptor delta (Homo sapiens) (Q03181 whole entry, looked up): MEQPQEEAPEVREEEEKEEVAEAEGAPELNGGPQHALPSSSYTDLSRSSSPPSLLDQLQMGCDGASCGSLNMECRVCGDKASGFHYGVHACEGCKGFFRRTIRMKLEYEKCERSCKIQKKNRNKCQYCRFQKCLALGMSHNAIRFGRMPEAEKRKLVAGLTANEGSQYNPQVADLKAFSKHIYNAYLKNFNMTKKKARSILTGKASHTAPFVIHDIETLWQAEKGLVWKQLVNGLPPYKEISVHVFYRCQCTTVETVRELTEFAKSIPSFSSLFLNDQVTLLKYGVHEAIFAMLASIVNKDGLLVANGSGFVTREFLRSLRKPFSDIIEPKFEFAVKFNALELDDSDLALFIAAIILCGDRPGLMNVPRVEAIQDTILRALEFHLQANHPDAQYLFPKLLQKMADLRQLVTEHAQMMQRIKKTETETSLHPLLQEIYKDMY
Chain of Nuclear receptor subfamily 1 group I member 2 (Rattus norvegicus) (Q9R1A7 whole entry, looked up): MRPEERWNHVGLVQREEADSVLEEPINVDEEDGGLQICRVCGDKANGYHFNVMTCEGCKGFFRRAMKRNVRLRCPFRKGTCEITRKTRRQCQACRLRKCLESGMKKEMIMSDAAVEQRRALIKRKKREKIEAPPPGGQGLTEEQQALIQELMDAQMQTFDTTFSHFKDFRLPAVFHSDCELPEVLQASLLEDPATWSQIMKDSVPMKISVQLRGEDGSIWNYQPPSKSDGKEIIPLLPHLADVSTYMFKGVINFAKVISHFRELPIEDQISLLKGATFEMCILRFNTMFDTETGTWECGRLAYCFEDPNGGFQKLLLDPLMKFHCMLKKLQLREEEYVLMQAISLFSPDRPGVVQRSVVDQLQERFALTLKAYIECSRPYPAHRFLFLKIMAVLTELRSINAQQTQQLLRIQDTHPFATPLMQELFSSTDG
Chain of Retinoic acid receptor RXR-alpha (Homo sapiens) (P19793 whole entry, looked up): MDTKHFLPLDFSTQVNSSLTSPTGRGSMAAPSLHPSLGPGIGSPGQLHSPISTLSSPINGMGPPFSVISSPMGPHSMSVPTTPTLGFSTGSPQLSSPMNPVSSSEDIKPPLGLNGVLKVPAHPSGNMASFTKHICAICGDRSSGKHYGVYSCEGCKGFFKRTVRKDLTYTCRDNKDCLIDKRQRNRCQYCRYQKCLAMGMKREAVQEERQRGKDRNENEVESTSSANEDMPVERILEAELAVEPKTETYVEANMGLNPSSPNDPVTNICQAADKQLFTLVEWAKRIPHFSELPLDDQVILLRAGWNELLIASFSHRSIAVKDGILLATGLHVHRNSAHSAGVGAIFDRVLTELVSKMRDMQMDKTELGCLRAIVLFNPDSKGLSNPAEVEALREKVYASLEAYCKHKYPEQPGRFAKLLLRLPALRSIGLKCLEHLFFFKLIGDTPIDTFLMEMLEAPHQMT
Chain of Thyroid hormone receptor beta (Homo sapiens) (P10828 whole entry, looked up): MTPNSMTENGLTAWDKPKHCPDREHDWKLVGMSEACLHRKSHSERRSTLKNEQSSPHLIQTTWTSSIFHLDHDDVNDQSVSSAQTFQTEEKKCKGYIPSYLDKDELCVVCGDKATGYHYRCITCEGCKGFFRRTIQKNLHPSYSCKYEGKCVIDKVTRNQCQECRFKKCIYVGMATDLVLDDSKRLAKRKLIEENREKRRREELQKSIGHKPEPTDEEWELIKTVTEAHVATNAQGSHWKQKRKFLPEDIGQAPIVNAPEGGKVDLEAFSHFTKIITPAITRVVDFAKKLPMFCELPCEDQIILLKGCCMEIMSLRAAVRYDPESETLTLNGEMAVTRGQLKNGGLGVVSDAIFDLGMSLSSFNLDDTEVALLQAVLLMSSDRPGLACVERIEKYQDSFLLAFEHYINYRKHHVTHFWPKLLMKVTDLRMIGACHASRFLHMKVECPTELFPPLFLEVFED
Chain of Vitamin D3 receptor (Homo sapiens) (P11473 whole entry, looked up): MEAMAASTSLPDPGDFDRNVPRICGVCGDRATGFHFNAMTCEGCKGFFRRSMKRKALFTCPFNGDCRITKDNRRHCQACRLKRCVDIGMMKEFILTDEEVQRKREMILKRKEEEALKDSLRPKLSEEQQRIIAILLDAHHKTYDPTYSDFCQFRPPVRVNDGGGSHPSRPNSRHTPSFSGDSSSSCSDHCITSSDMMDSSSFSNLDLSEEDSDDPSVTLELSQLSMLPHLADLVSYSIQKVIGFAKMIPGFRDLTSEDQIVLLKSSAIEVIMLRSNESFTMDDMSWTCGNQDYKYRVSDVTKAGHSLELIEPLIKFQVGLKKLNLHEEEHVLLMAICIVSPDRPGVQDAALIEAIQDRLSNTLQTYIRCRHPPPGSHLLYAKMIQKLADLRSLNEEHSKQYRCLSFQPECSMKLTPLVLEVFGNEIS
Chain of Peroxisome proliferator-activated receptor alpha (Homo sapiens) (Q07869 whole entry, looked up): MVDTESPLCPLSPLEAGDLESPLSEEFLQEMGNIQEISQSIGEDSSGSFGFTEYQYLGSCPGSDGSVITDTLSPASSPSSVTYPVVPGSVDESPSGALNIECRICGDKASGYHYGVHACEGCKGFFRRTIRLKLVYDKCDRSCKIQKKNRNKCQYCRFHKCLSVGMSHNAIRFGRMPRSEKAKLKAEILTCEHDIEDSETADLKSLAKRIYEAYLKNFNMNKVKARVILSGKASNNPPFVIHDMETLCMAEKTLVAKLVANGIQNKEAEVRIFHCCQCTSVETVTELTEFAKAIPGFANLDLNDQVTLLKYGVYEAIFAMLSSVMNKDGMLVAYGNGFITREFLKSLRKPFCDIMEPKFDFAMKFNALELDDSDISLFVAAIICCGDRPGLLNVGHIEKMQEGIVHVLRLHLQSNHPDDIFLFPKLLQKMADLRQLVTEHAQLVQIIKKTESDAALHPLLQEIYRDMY
Chain of Estrogen receptor (Homo sapiens) (P03372 whole entry, looked up): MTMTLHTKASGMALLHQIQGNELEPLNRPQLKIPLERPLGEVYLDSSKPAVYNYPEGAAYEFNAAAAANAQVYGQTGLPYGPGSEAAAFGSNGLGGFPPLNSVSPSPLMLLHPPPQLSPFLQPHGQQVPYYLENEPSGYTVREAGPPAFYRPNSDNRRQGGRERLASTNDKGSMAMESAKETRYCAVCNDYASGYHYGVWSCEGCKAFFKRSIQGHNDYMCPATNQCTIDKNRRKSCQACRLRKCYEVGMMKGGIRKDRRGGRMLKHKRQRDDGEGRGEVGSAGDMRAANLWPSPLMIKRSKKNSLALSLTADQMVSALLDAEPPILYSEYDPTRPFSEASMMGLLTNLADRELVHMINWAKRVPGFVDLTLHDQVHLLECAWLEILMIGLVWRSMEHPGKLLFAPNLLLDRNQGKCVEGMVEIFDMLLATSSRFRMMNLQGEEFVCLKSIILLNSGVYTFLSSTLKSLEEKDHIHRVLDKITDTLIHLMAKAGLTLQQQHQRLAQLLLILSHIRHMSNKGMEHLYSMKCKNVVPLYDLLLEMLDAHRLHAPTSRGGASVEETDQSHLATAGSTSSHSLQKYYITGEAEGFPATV
Chain of Peroxisome proliferator-activated receptor gamma (Homo sapiens) (P37231 whole entry, looked up): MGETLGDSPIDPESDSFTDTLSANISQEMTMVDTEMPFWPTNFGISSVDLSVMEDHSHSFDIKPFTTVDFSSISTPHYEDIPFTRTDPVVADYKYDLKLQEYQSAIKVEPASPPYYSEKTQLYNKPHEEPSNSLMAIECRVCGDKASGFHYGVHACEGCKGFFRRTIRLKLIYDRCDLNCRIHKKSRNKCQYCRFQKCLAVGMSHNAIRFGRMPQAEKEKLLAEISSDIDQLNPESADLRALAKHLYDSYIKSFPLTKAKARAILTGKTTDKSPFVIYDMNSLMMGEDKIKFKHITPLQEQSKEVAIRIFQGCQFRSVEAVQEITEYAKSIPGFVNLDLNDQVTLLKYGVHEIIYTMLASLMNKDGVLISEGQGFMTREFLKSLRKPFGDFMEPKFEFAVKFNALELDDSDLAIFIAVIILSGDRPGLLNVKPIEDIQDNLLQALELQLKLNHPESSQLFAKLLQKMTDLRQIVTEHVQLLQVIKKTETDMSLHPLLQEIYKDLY

For `CC1(C)CN=C(NN=C(/C=C/c2ccc(C(F)(F)F)cc2)/C=C/c2ccc(C(F)(F)F)cc2)NC1`, the Potency in experiment [1] was 14.1 µM [inhibitor] (active); in experiment [4] it was 25.1 µM (active); in experiment [5] it was 44.7 µM (active); in [6], 50.1 µM (active). The activation in experiment [2] is -13.3% (inactive). Besides, in [3], the max response is -2.05% (inactive).

As to `Clc1ccc([C@@]2(Cn3cncn3)C[C@H](Br)CO2)c(Cl)c1`, the Potency result in experiment [1], in experiment [7], in experiment [10], in [15] and in experiment [6] was “inactive” in each case. Moreover, the max response is -2.9% in experiment [8]; -6.47% in [11]; -7.83% (inactive) in [12]; 0.534% (inactive) in [3]; -1.58% (inactive) in experiment [4]; -14.4% (inactive) in experiment [5]. Further, in [9], the Potency is 14.1 µM (active). In addition, the activity change % (negative = inhibition) in experiment [13] is 2.29% (inactive). Further, the activation in [14] was 0.484% (inactive); in experiment [2], 1.22% (inactive).

Take `O=C=Nc1ccc(Cl)cc1`: the Potency entry in experiment [1], in experiment [16], in [7], in [18], in [19] and in experiment [9] was “inactive” in each case. The Potency result in [10] and in [6] was “inactive” throughout. In addition, in experiment [17], the compound was called inactive. Besides, the max response in experiment [8] was -14.4%; in experiment [11], -4.38%; in experiment [12] it was -10.5% (inactive); in [3], -0.75% (inactive); in experiment [4] it was -2.93% (inactive); in [20], 8.51% (inactive). In addition, in experiment [13], the activity change % (negative = inhibition) was -1.95% (inactive). Besides, in experiment [14], the activation is 3.11% (inactive).

As to `CCOC(=O)Nc1cccc(OC(=O)Nc2ccccc2)c1`, the Potency entry in experiment [1], in [16], in [7], in experiment [18], in [19] and in [9] was “inactive” in each case. For the same compound, the Potency entry in experiment [10] and in [6] was “inactive” throughout. The result in experiment [17] was inactive. Further, the max response was 2.58% in [8]; 0.0057% in experiment [11]; -20.8% (inactive) in [12]; -0.828% (inactive) in experiment [3]; -18.4% (inactive) in experiment [4]; -5.43% (inactive) in experiment [5]. Moreover, in experiment [13], the activity change % (negative = inhibition) is 5.59% (inactive). Besides, in [14], the activation is -3.18% (inactive). The Potency in [2] was 44.7 µM (active).

As to `O=C(O)c1nc(Cl)ccc1Cl`, the Potency result in [1], in experiment [16], in experiment [9], in experiment [10], in experiment [15] and in [6] was “inactive” throughout. Besides, the max response in experiment [8] was 15.6% and -18.9%; in [11], -5.13% and -14.7%; in [12] it was -18.6% (inactive) and -6.7% (inactive); in [3], -1.62% (inactive) and -4.61% (inactive); in experiment [4], -0.246% (inactive) and 14% (inactive); in experiment [5], -0.844% (inactive) and 6.6% (inactive). In addition, the max response in experiment [20] was 3.48% (inactive) and 10.3% (inactive). In addition, the activity change % (negative = inhibition) in experiment [13] was -7.12% (inactive). In addition, the activation in experiment [14] was 3.37% (inactive); in [2], 0.739% (inactive) and -2.14% (inactive).

Take `Clc1ccc([C@@]2(Cn3cncn3)C[C@@H](Br)CO2)c(Cl)c1`: the Potency entry in experiment [1], in experiment [7], in experiment [18], in [19], in [10] and in experiment [15] was “inactive” throughout. In [6], the Potency entry is “inactive”. In addition, in [17], the result was inactive. Also, the max response in [11] is -15.6%; in experiment [3], -2.47% (inactive); in experiment [4], 2.35% (inactive); in [5] it was -20.7% (inactive). For the same compound, the activity change % (negative = inhibition) in experiment [13] was 11.5% (inactive). For the same compound, the activation in experiment [14] was -2.11% (inactive); in experiment [2] it was 1.89% (inactive).

The values above are taken from PubChem BioAssay (NCATS).
